“And” between values parts separate entries of the source, which are not always exact repeats. Equal values may be shown once. The whole screen tested about 5,500 compounds, of which about 2,000 (36%) were called active. Another 18% or so got no clear call; they are omitted. No stated cut-off is given here; in the data, active means normalized growth mostly below about 0.91 (no sharp cut-off); inconclusive means no clear call, values can overlap the other calls; inactive means mostly above about 0.92. This is one part of the list.
Assay: chemical genetic growth profiling, strain panel (AID 1159580);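 further: tested at 20 µM; growth read once vehicle control cultures reached saturation at 30 °C; 1 = growth at the plate median or of vehicle wells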
Conditions: S. cerevisiae deletion strains, growth OD

Measured: normalized growth

CC(=O)OCC(CCn1cnc2cnc(N)nc21)COC(C)=O
inactive: locus YAL013W, strain DEP1, stronger effect = lower value 0.988 | locus YAL021C, strain ccr4, stronger effect = lower value 1.01 | locus YAL026C, strain drs2, stronger effect = lower value 1 | locus YAL030W, strain snc1, stronger effect = lower value 0.982 | locus YBL061C, strain skt5, stronger effect = lower value 0.989 | locus YBR009C, strain hhf1, stronger effect = lower value 1 | locus YBR021W, strain FUR4, stronger effect = lower value 1.01 | locus YBR023C, strain chs3, stronger effect = lower value 0.998 | locus YBR171W, strain sec66, stronger effect = lower value 0.982 | locus YBR229C, strain ROT2, stronger effect = lower value 0.989 | locus YBR231C, strain swc5, stronger effect = lower value 0.971 | locus YBR279W, strain paf1, stronger effect = lower value 0.986 | locus YCL011C, strain gbp2, stronger effect = lower value 0.994 | locus YCL016C, strain dcc1, stronger effect = lower value 0.998 | locus YCL029C, strain bik1, stronger effect = lower value 0.965 | locus YCL061C, strain MRC1, stronger effect = lower value 0.991 | locus YCL069W, strain vba3, stronger effect = lower value 0.988 | locus YCR088W, strain abp1, stronger effect = lower value 0.988 | locus YDL005C, strain med2, stronger effect = lower value 0.991 | locus YDL035C, strain GPR1, stronger effect = lower value 0.994 | locus YDL040C, strain nat1, stronger effect = lower value 0.993 | locus YDL074C, strain BRE1, stronger effect = lower value 1.01 | locus YDL101C, strain DUN1, stronger effect = lower value 0.985 | locus YDL134C, strain PPH21, stronger effect = lower value 0.997 | locus YDL185W, strain tfp1, stronger effect = lower value 0.967 | locus YDL192W, strain arf1, stronger effect = lower value 0.971 | locus YDR001C, strain nth1, stronger effect = lower value 0.988 | locus YDR069C, strain doa4, stronger effect = lower value 0.972 | locus YDR101C, strain arx1, stronger effect = lower value 0.983 | locus YDR137W, strain rgp1, stronger effect = lower value 1.01 | locus YDR150W, strain NUM1, stronger effect = lower value 0.993 | locus YDR159W, strain sac3, stronger effect = lower value 1.01 | locus YDR162C, strain NBP2, stronger effect = lower value 0.996 | locus YDR195W, strain ref2 0.941 | locus YDR297W, strain sur2, stronger effect = lower value 0.987 | locus YDR318W, strain mcm21, stronger effect = lower value 0.979 | locus YDR334W, strain swr1, stronger effect = lower value 1 | locus YDR335W, strain msn5, stronger effect = lower value 0.99 | locus YDR388W, stronger effect = lower value 0.969 | locus YDR392W, strain spt3, stronger effect = lower value 0.995 | locus YDR502C, strain sam2, stronger effect = lower value 0.993 | locus YEL003W, strain gim4, stronger effect = lower value 0.984 | locus YEL037C, strain rad23, stronger effect = lower value 1 | locus YEL061C, strain CIN8 (second series), stronger effect = lower value 0.988 | locus YEL061C, strain CIN8, stronger effect = lower value 0.992 | locus YER015W, strain faa2, stronger effect = lower value 1 | locus YER016W, strain bim1, stronger effect = lower value 0.987 | locus YER110C, stronger effect = lower value 0.974 | locus YER111C, strain swi4, stronger effect = lower value 0.972 | locus YER155C, strain BEM2 (second series), stronger effect = lower value 0.959 | locus YER155C, strain BEM2, stronger effect = lower value 0.993 | locus YER167W, strain BCK2, stronger effect = lower value 0.989 | locus YFR010W, strain ubp6, stronger effect = lower value 0.98 | locus YGL078C, strain dbp3, stronger effect = lower value 0.967 | locus YGL086W, strain mad1, stronger effect = lower value 0.984 | locus YGL167C, strain pmr1, stronger effect = lower value 0.987 | locus YGL173C, strain kem1, stronger effect = lower value 1 | locus YGL227W, strain vid30, stronger effect = lower value 0.979 | locus YGL240W, strain doc1, stronger effect = lower value 0.966 | locus YGL248W, strain PDE1, stronger effect = lower value 0.987 | locus YGL253W, strain hxk2, stronger effect = lower value 0.996 | locus YGR078C, strain PAC10, stronger effect = lower value 1.01 | locus YGR135W, strain pre9, stronger effect = lower value 0.974 | locus YGR229C, strain SMI1, stronger effect = lower value 1.01 | locus YGR252W, strain gcn5, stronger effect = lower value 1.08 | locus YHR013C, strain ard1, stronger effect = lower value 1 | locus YHR027C, strain rpn1, stronger effect = lower value 0.989 | locus YHR030C, strain SLT2, stronger effect = lower value 0.984 and 0.946 | locus YHR079C, strain IRE1 (second series), stronger effect = lower value 0.961 | locus YHR079C, strain IRE1, stronger effect = lower value 0.957 | locus YHR094C, strain hxt1, stronger effect = lower value 0.973 | locus YHR129C, strain ARP1, stronger effect = lower value 0.991 | locus YHR142W, strain chs7, stronger effect = lower value 1 | locus YHR200W, strain rpn10, stronger effect = lower value 0.973 | locus YIL066C, strain RNR3, stronger effect = lower value 0.994 | locus YIL073C, strain SPO22, stronger effect = lower value 0.952 | locus YIL125W, strain kgd1, stronger effect = lower value 0.97 | locus YIR030C, strain dcg1, stronger effect = lower value 0.976 | locus YJL092W, strain hpr5, stronger effect = lower value 0.982 | locus YJL095W, strain BCK1 (second series), stronger effect = lower value 0.987 | locus YJL095W, strain BCK1, stronger effect = lower value 0.99 and 0.992 | locus YJL115W, strain asf1, stronger effect = lower value 0.979 | locus YJL129C, strain trk1, stronger effect = lower value 0.973 | locus YJL134W, strain LCB3, stronger effect = lower value 0.985 | locus YJL154C, strain vps35, stronger effect = lower value 0.997 | locus YJL164C, strain tpk1, stronger effect = lower value 1.01 | locus YJL166W, strain qcr8, stronger effect = lower value 0.984 | locus YJL168C, strain set2, stronger effect = lower value 0.974 | locus YJL187C, strain SWE1 (second series), stronger effect = lower value 0.984 | locus YJR043C, strain POL32, stronger effect = lower value 0.976 | locus YJR066W, strain TOR1, stronger effect = lower value 0.934

Reference: PubChem BioAssay AID1159580 (chemical genetic matrix, 2015)
